This passage reports Potency results from PubChem BioAssay (NCATS).

Results filed as inconclusive are left out. Where a call stands in place of a potency, no number is given. Activity calls are given as the source filed them. Calls come from the whole dose curve; as a rule, active = well fitted cell-killing curve with a large enough effect; inconclusive = small, poorly fitted or top-dose-only effect; inactive = no such curve, though single readings can be large or run the other way.
Potency is the fitted concentration of half-maximal effect.

A short description of this assay: qHTS of pediatric cancer cell lines to identify multiple opportunities for drug repurposing: Primary screen for A673 cells (AID 1347092). Note: nearly all actives have a fitted effect of over 45% in size. Particulars: A673 Ewing sarcoma viability, CellTiter-Glo ATP luminescence, 48 h; series mostly up to 46 µM. An excerpt:
Drug repurposing or repositioning has been offered as a strategy for drug development in oncology programs. This approach has special potential for childhood cancers and other rare or orphan diseases, where the expected return on new drug development has been a disincentive to pharmaceuticals. […] In this project we exploit the poly-pharmacology of drugs to discover new indications via phenotypic screening of a panel of 19 well-characterized cell lines derived from solid tumors seen in children and adolescents. The goal is to identify approved drugs with previously unrecognized anticancer properties that has the potential to reveal new mechanisms and biological processes involved in carcinogenesis or drug resistance. We employed a titration-based paradigm (quantitative high-throughput screening or qHTS), where all compounds were tested at multiple concentrations for their effect on cell viability. Concentration-response curves (CRCs) were derived directly from the primary screen, and both potency and efficacy values were used to identify compounds with robust bioactivity profiles. We screened the NIH Chemical Genomics Center (NCGC) Pharmaceutical Collection (NPC) and Mechanism Interrogation Plate (MIPE) small molecule collections of approved and investigational compounds against these cell lines; and measured metabolically active cells after 48 hours of compound treatment as a proxy for cell viability. […] Assay Submitter: Nathalia J. Martinez, National Center for Advancing Translational Sciences, National Institutes of Health, Rockville, MD, USA; email: natalia.martinez@nih.gov. Shen, M et al. Quantitative high-throughput phenotypic screening of pediatric cancer cell lines identifies multiple opportunities for drug repurposing. Oncotarget 2017 Dec 19;9(4):4758-4772. PMID 29435139.
The cells were obtained from University of North Carolina (UNC), Pediatric Preclinical Testing Program (PPT), and Coriell Institute (CI). qHTS cell viability assay: Cells were assayed in growth media at a density of 500-1,000 cells/well. Five microliters of cells were dispensed into 1,536-well, white, solid-bottom, TC-treated plates (Greiner Bio One) using a multidrop dispenser and incubated at 37 degrees C, 5% CO2, under a humidified atmosphere for 5 hours. Twenty-three nanoliters of compounds and controls (neutral control DMSO or positive control bortezomib at final concentration of 2.3 uM) were subsequently transferred by Kalypsys pintool. For primary screens, the MIPE collection was tested at 11-point dilutions (final concentrations range from 0.78 nM to 46 µM) and the NPC collection at 8-point dilutions (final concentrations range from 0.59 nM to 46 µM). Compounds tested in follow-up screens were assayed at 11-point dilutions. Cells were incubated for 48 hours, followed by addition of 3 uL of CellTiter-Glo (Promega). After a 15min incubation at room temperature, samples were analyzed for luminescence intensity using a ViewLux High-throughput CCD imager equipped with clear filters.
For orientation: qHTS replaces the single test concentration by a dilution series.
Regarding `CCN(CC)C(=O)c1ccc(C2=CC3(CCNCC3)Oc3cccc(O)c32)cc1`, the Potency entry is “inactive”.
The result for `O=S(=O)(CC1CS1)c1ccc(Oc2ccccc2)cc1` (stereo not given) reads 9.35 µM (active); that for `C#C[C@]1(O)C=C[C@@H]2[C@@H]3CCC4=CC(=O)CC[C@@H]4[C@H]3CC[C@@]21CC`, “inactive”; that for `CC(=O)Nc1ccc(OC[C@](C)(O)C(=O)Nc2ccc([N+](=O)[O-])c(C(F)(F)F)c2)cc1`, “inactive”.
The result for `CCCCOC(=O)c1ccccc1C(=O)OCc1ccccc1` reads “inactive”; that for `Cc1ccc(Cl)c(O)c1`, “inactive”; that for `Oc1ccc2c3c1O[C@H]1c4[nH]c5c(c4C[C@@]4(O)[C@@H](C2)N(CC2CC2)CC[C@]314)C[C@@]1(O)[C@H]2Cc3ccc(O)c4c3[C@@]1(CCN2CC1CC1)[C@H]5O4`, “inactive”.
As for `CC(=O)OCC1=C(C(=O)O)N2C(=O)[C@@H](N)[C@@H]2SC1`, the Potency was 0.187 µM (active).
Under `Nc1ccc(N=Nc2ccccc2)cc1` stands 24.3 µM (active); under `O=S(=O)(O)C(F)(F)C(F)(F)C(F)(F)C(F)(F)F`, “inactive”.
The result for `Cc1cc(O)ccc1Cl` reads “inactive”; that for `CC(C)(O)C=CC(=O)[C@](C)(O)[C@H]1[C@H](O)C[C@]2(C)[C@@H]3CC=C4[C@@H](C=C(O)C(=O)C4(C)C)[C@]3(C)C(=O)C[C@@]12C`, 0.187 µM (active).
`c1ccc2c(CN3CCNCC3)cccc2c1`: the Potency result is “inactive”.
For `C=CCC1=C(C)C(OC(=O)C2C(C=C(C)C)C2(C)C)CC1=O` (stereo not given), the Potency was 48.6 µM (active).
Take `CCC1(CCC(C)C)C(=O)NC(=O)NC1=O`: the Potency entry is “inactive”.
The result for `CC1(C)CC/C(=C/c2ccc(Cl)cc2)C1(O)Cn1cncn1` (stereo not given) reads “inactive”; that for `CCC(=O)O[C@@H]1C=C2CCC3C(CCC4(C)C3CC[C@@H]4OC(=O)CC)C2CC1` (stereo not given in full), “inactive”; that for `Cc1[nH]nc2ccc(-c3cncc(OC[C@@H](N)Cc4c[nH]c5ccccc45)c3)cc12`, 0.118 µM (active).
`CCOP(=O)(OCC)C(C)NC(=O)N(CCCl)N=O` (stereo not given): the Potency entry was “inactive”.
The result for `c1cc2c(cc1[C@H]1OC[C@H]3[C@H]1CO[C@H]3c1ccc3c(c1)OCO3)OCO2` reads “inactive”; that for `O=C(NCC1CCOCC1)c1cnc(Nc2ccc(Cl)cc2Cl)nc1C(F)(F)F`, 18.7 µM (active); that for `O=C(Nc1ccncc1)C(=O)c1cn(Cc2ccc(Cl)cc2)c2ccccc12`, 0.0743 µM (active).
For the molecule `N=c1c2c(-c3ccccc3)c(-c3ccccc3)n(Cc3ccccc3)c2ncn1C1CCC(O)CC1` (stereo not given), the Potency was 18.7 µM (active).
`CC(C)(O)C(=O)Nc1ccc([N+](=O)[O-])c(C(F)(F)F)c1`: the Potency was 11.8 µM (active).
With `CCOC(=O)c1cncn1[C@H](C)c1ccccc1`, the Potency result was “inactive”.
On to `CC1=C(C(=O)O)N2C(=O)[C@@H](N)[C@H]2SC1`, for which the Potency result was “inactive”.
For `CC(C)N[C@@H]1CCn2c(=O)[nH]c3cccc(c32)[C@@H]1O`, the Potency was 0.833 µM (active).
The result for `O=C(N[C@H]1CN2CCC1CC2)c1ccc(Cl)cc1` reads 5.9 µM (active); that for `C=CC(=O)NCNC(=O)C=C`, “inactive”; that for `O=[N+]([O-])c1ncc[nH]1`, “inactive”.
The result for `Fc1cc(Br)ccc1CBr` reads “inactive”; that for `COC[C@H]1OC(=O)c2coc3c2[C@@]1(C)C1=C(C3=O)[C@@H]2CC[C@H](O)[C@@]2(C)C[C@@H]1OC(C)=O`, 9.35 µM (active).
Under `CC(N[C@H]1C[C@H]1c1ccccc1)c1ccc2c(c1)OCCO2` (stereo not given in full) stands “inactive”; under `O=C(O)c1cc(Oc2ccc(C(F)(F)F)cc2Cl)ccc1[N+](=O)[O-]`, “inactive”.
As for `S=C(SSC(=S)N1CCCCC1)N1CCCCC1`, the Potency was 0.0266 µM (active).
Turning to `Cc1c(C(=O)c2cccc3ccccc23)c2cccc3c2n1[C@H](CN1CCOCC1)CO3`, the Potency is 23.5 µM (active).
The result for `C#CC1(O)CCC2C3CCC4=CC(=O)CCC4(C)C3CCC21C` (stereo not given) reads “inactive”.
On to `C[C@@H]1CC[C@H]2[C@@H](C)C(=O)O[C@@H]3O[C@@]4(C)CC[C@H]1[C@]32OO4`, for which the Potency entry is “inactive”.
As for `O=C1CCC[C@@H]2[C@H]3CCCN4CCC[C@@H](CN12)[C@@H]34`, the Potency result was “inactive”.
Take `CCCCCC[C@H]1C(=O)O[C@H](C)[C@H](NC(=O)c2cccc(NC=O)c2O)C(=O)O[C@@H](C)[C@@H]1OC(=O)CC(C)C`: the Potency was 0.296 µM (active).
